These results are taken from PubChem BioAssay (NCATS).

Records with an inconclusive call do not appear. The source made the active and inactive calls. The call rests on the fitted dose curve; in most records, active means well fitted curve in the direction sought with a large enough effect; inconclusive means small, poorly fitted or top-dose-only effect, or another doubt; inactive means no such curve, though single readings can be large; an effect the other way counts as inactive or inconclusive. Where a SMILES comes first, the peptide text is derived from it.

Experiment [1] can be described thus: qHTS of pediatric cancer cell lines to identify multiple opportunities for drug repurposing: Primary screen for OHS-50 cells (AID 1347103). Further: nearly all actives have a fitted effect of over 40% in size. Further: potency means the concentration at half of the fitted maximal effect. Summed up:
(§1)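 Cells (500-1,000/well) rested 5 h, then received compounds for 48 h; metabolically active cells were measured by CellTiter-Glo luminescence. Final concentrations spanned up to 46 µM (MIPE, 11-point) or 0.59 nM-46 µM (NPC, 8-point) in primary screens, 11-point in follow-ups.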
In general terms: In qHTS, concentration-response curves come from the screen itself.

The nature of experiment [2]: qHTS of pediatric cancer cell lines to identify multiple opportunities for drug repurposing: Primary screen for RD cells (AID 1347104). Further: nearly all actives have a fitted effect of over 55% in size. Further: potency means the concentration at half of the fitted maximal effect. Summed up: (§2)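 Primary screen of approved and investigational compounds on cells in growth media at 37 degrees C, 5% CO2. MIPE set at 11-point and NPC set at 8-point dilutions; viability scored by ATP-based luminescence at 48 hours.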

Experiment [3] is described as follows: qHTS of pediatric cancer cell lines to identify multiple opportunities for drug repurposing: Primary screen for MG 63 (6-TG R) cells (AID 1347105). Further: nearly all actives have a fitted effect of over 50% in size. Further: potency means the concentration at half of the fitted maximal effect. Summed up:
as §2

Experiment [4] is described as follows: qHTS of pediatric cancer cell lines to identify multiple opportunities for drug repurposing: Primary screen for control Hh wild type fibroblast cells (AID 1347106).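 Further: series mostly up to about 46 µM; a drop in luminescence marks cytotoxicity and a rise apparent proliferation; nearly all actives have a fitted effect of over 55% in size.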 Summed up: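 Viability after 48 h compound treatment at 37C, 500-1,000 cells/well, read as ATP luminescence with CellTiter-Glo. Primary screens used 11-point (MIPE, 0.78 nM-46 µM) or 8-point (NPC, 0.59 nM-46 µM) final concentrations; follow-up screens used 11-point dilutions.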

A short description of experiment [5]: qHTS of pediatric cancer cell lines to identify multiple opportunities for drug repurposing: Primary screen for Rh41 cells (AID 1347108). Further: nearly all actives have a fitted effect of over 70% in size. Further: potency means the concentration at half of the fitted maximal effect. Summed up: as §2
Experiment [6] is described as follows: qHTS of pediatric cancer cell lines to identify multiple opportunities for drug repurposing: Primary screen for Rh30 cells (AID 1347107). Further: nearly all actives have a fitted effect of over 75% in size. Further: potency means the concentration at half of the fitted maximal effect. The procedure, abridged: as §1
A short description of experiment [7]: qHTS of pediatric cancer cell lines to identify multiple opportunities for drug repurposing: Confirmatory screen for NB1643 cells (AID 1347109). Further: nearly all actives have a fitted effect of over 45% in size. Further: potency means the concentration at half of the fitted maximal effect. Summed up:
as §1

The nature of experiment [8]: qHTS of pediatric cancer cell lines to identify multiple opportunities for drug repurposing: Confirmatory screen for A673 cells (AID 1347110).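 Further: cells exposed to compound for 48 h before the viability read; nearly all actives have a fitted effect of over 65% in size.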 Further: potency means the concentration at half of the fitted maximal effect. The procedure, abridged:
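Forty-eight-hour viability assay. Follow-up compounds ran at 11-point dilutions; positive control bortezomib at 2.3 uM final, neutral control DMSO.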

Experiment [9] is described as follows: qHTS of pediatric cancer cell lines to identify multiple opportunities for drug repurposing: Confirmatory screen for LAN-5 cells (AID 1347113). Further: nearly all actives have a fitted effect of over 65% in size. Further: potency means the concentration at half of the fitted maximal effect. The procedure, abridged:
as §1

Experiment [10] can be described thus: qHTS of pediatric cancer cell lines to identify multiple opportunities for drug repurposing: Confirmatory screen for DAOY cells (AID 1347114). Further: nearly all actives have a fitted effect of over 65% in size. Further: potency means the concentration at half of the fitted maximal effect. Summed up: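 Viability measured as metabolically active cells via CellTiter-Glo luminescence following 48 hours of compound exposure, 11-point dilutions in confirmatory testing. 500-1,000 cells/well plated 5 hours before dosing; controls were DMSO and 2.3 µM bortezomib.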

The nature of experiment [11]: qHTS of pediatric cancer cell lines to identify multiple opportunities for drug repurposing: Confirmatory screen for NB-EBc1 cells (AID 1347115).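 Further: cells exposed to compound for 48 h before the viability read; nearly all actives have a fitted effect of over 45% in size.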 Further: potency means the concentration at half of the fitted maximal effect. Summed up:
as §1

The nature of experiment [12]: qHTS of pediatric cancer cell lines to identify multiple opportunities for drug repurposing: Confirmatory screen for control Hh wild type fibroblast cells (AID 1347121). Further: nearly all actives have a fitted effect of over 70% in size. Further: potency means the concentration at half of the fitted maximal effect. The procedure, abridged: as §1
A short description of experiment [13]: qHTS of pediatric cancer cell lines to identify multiple opportunities for drug repurposing: Confirmatory screen for U-2 OS cells (AID 1347122). Further: nearly all actives have a fitted effect of over 65% in size. Further: potency means the concentration at half of the fitted maximal effect. Summed up: as §1
A short description of experiment [14]: qHTS of pediatric cancer cell lines to identify multiple opportunities for drug repurposing: Confirmatory screen for Rh41 cells (AID 1347123).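 Further: 48 h compound exposure; nearly all actives have a fitted effect of over 60% in size.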 Further: potency means the concentration at half of the fitted maximal effect. Summed up:
as §1

Experiment [15] can be described thus: qHTS of pediatric cancer cell lines to identify multiple opportunities for drug repurposing: Confirmatory screen for RD cells (AID 1347124). Further: potency means the concentration at half of the fitted maximal effect. Summed up:
as §1

Experiment [16] can be described thus: qHTS of pediatric cancer cell lines to identify multiple opportunities for drug repurposing: Confirmatory screen for Rh18 cells (AID 1347125). Further: nearly all actives have a fitted effect of over 55% in size. Further: potency means the concentration at half of the fitted maximal effect. Summed up: as §1
Experiment [17] can be described thus: qHTS of pediatric cancer cell lines to identify multiple opportunities for drug repurposing: Confirmatory screen for Rh30 cells (AID 1347126). Further: nearly all actives have a fitted effect of over 55% in size. Further: potency means the concentration at half of the fitted maximal effect. The procedure, abridged: as §1
Experiment [18] can be described thus: qHTS of pediatric cancer cell lines to identify multiple opportunities for drug repurposing: Confirmatory screen for Saos-2 cells (AID 1347127). Further: nearly all actives have a fitted effect of over 60% in size. Further: potency means the concentration at half of the fitted maximal effect. The procedure, abridged: as §1
Experiment [19] is described as follows: qHTS of pediatric cancer cell lines to identify multiple opportunities for drug repurposing: Confirmatory screen for MG 63 (6-TG R) cells (AID 1347119). Further: nearly all actives have a fitted effect of over 55% in size. Further: potency means the concentration at half of the fitted maximal effect. The procedure, abridged:
as §1

The nature of experiment [20]: qHTS of pediatric cancer cell lines to identify multiple opportunities for drug repurposing: Confirmatory screen for SK-N-MC cells (AID 1347111).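 Further: potency means the concentration at half of the fitted maximal effect; cells exposed to compound for 48 h before the readout; nearly all actives have a fitted effect of over 70% in size.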 Summed up: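 Seed 500-1,000 cells/well; rest 5 h at 37 degrees C. Pin-transfer compounds, 11-point titration. Incubate 48 h. Add CellTiter-Glo, 15 min RT, read luminescence.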

On to `CC(C)(C)c1cc(C=O)cc(C(C)(C)C)c1O`, for which the Potency entry in experiment [1], in experiment [2], in experiment [3], in experiment [4] and in experiment [5] was “inactive” each time.

On to `Nc1c(NC/C=C\COc2cc(CN3CCCCC3)ccn2)c(=O)c1=O`, for which the Potency entry in experiment [1], in experiment [2], in experiment [3], in experiment [4] and in experiment [5] was “inactive” in each case.

Consider `CCN(CC)C(=O)C1CN2CCc3cc(OC)c(OC)cc3C2CC1OC(C)=O` (configuration not stated), for which the Potency result in [1], in experiment [2], in [3], in [4] and in experiment [5] was “inactive” in each case.

Consider `N=C(N)c1ccc(OCCCOc2ccc(C(=N)N)cc2)cc1`, for which the Potency entry in [1], in [2], in experiment [3], in experiment [4], in experiment [6] and in experiment [7] was “inactive” in each case. The Potency result in experiment [8], in experiment [9], in [11], in experiment [12], in experiment [14] and in experiment [15] was “inactive” throughout. The Potency entry in experiment [16], in experiment [17] and in experiment [18] was “inactive” in each case. Besides, the Potency in experiment [10] was 18.5 µM (active); in [13], 0.465 µM (active).

Turning to `CC(=O)N[C@@H](CO)C(=O)N[C@@H](CC(=O)O)C(=O)N[C@@H](CCCCN)C(=O)N1CCC[C@H]1C(=O)O` (Ac-SDKP-OH), the Potency entry in [1], in experiment [2], in experiment [3], in [4] and in experiment [5] was “inactive” throughout.

With `Cc1c(F)cc2c(=O)c(C(=O)O)cn3c2c1CCC3C` (configuration not stated), the Potency entry in [1], in [2], in experiment [3], in experiment [4] and in [5] was “inactive” in each case.

As for `COC(=O)c1cc(S(N)(=O)=O)ccc1OC`, the Potency entry in experiment [1], in [2], in experiment [3], in experiment [4] and in [5] was “inactive” in each case.

Regarding `C[C@H]1C[C@@H]2[C@H]([C@@H](O)C[C@@]3(C)[C@H]2CC[C@]3(O)C(=O)CO)[C@@]2(C)C=CC(=O)C=C12`, the Potency entry in experiment [1], in experiment [2], in [3], in experiment [4], in [5] and in experiment [8] was “inactive” in each case. Also, the Potency entry in experiment [10], in experiment [11], in experiment [12], in [13], in experiment [14] and in [16] was “inactive” each time.

With `COc1ccc2c(c1)CCCC2=O`, the Potency entry in experiment [1], in [2], in experiment [3], in [4] and in experiment [5] was “inactive” each time.

Turning to `CCCCC(CC)CNC(=O)CC(C)OC(=O)CCC(=O)O` (configuration not stated), the Potency result in experiment [1], in experiment [2], in experiment [3], in experiment [4], in experiment [6] and in experiment [5] was “inactive” each time. Further, the Potency entry in experiment [7], in [10], in experiment [11], in experiment [19], in experiment [12] and in experiment [13] was “inactive” throughout. In addition, the Potency result in experiment [14], in experiment [15], in experiment [16] and in experiment [17] was “inactive” in each case. The Potency in experiment [8] is 2.61 µM (active).

As for `COc1cc(OC)nc(O[C@H](C(=O)O)C(OC)(c2ccccc2)c2ccccc2)n1`, the Potency entry in experiment [1], in experiment [2], in experiment [3], in experiment [4] and in experiment [5] was “inactive” each time.

Turning to `C[C@H]1C[C@H]2[C@@H]3CCC4=CC(=O)C=C[C@]4(C)[C@H]3C(=O)C[C@]2(C)[C@@]1(O)C(=O)CO`, the Potency result in experiment [1], in experiment [2], in [3], in experiment [4], in [6] and in [5] was “inactive” in each case. In addition, in experiment [10], the Potency entry is “inactive”. Moreover, the Potency is 2.61 µM (active) in experiment [7]; 2.93 µM (active) in [9]; 8.27 µM (active) in experiment [11]; 4.65 µM (active) in experiment [19]; 2.93 µM (active) in experiment [15]; 3.29 µM (active) in [16]. Also, in experiment [18], the Potency is 3.69 µM (active).

Turning to `CCCC(=O)O[C@]1(C(=O)COC(=O)CC)CC[C@H]2[C@@H]3CCC4=CC(=O)CC[C@]4(C)[C@H]3[C@@H](O)C[C@@]21C`, the Potency result in [1], in experiment [2], in experiment [3], in experiment [6], in experiment [7] and in experiment [8] was “inactive” throughout. Further, the Potency entry in experiment [9], in experiment [11], in experiment [19], in experiment [12], in experiment [16] and in experiment [18] was “inactive” in each case. Also, in [20], the Potency is 6.57 µM (active).

As for `CCCCCCCCCCCC[N+](C)(C)Cc1ccccc1`, the Potency in experiment [1] was 1.74 µM (active); in experiment [2] it was 9.44 µM (active); in [6], 18.8 µM (active); in [5], 21.1 µM (active).

Take `CCCCCCCCCCCCCCCC[N+](C)(C)Cc1ccccc1`: the Potency in experiment [1] is 11 µM (active); in [3], 26.6 µM (active).

Turning to `COc1ccc(-n2nc(CCC(=O)N(C)O)cc2-c2ccc(Cl)cc2)cc1`, in experiment [1], the Potency is 19.5 µM (active). In addition, the Potency result in experiment [3], in experiment [4] and in [6] was “inactive” in each case.

Consider `CCOC(=O)[C@H](CCc1ccccc1)N[C@@H](C)C(=O)N(CC(=O)O)C1Cc2ccccc2C1`, for which the Potency result in experiment [1], in [2], in experiment [4] and in experiment [6] was “inactive” in each case.

`Cc1nc(N)nc(N)c1-c1ccc(Cl)c(Cl)c1`: the Potency in experiment [1] is 2.76 µM (active); in experiment [2], 1.33 µM (active); in experiment [8], 1.65 µM (active); in experiment [20], 0.147 µM (active); in experiment [15], 2.61 µM (active). For the same compound, the Potency entry in experiment [4], in experiment [5], in experiment [9], in experiment [19], in [12] and in experiment [14] was “inactive” in each case. In addition, the Potency entry in experiment [16] and in [17] was “inactive” each time.

Regarding `CO[C@@H]1[C@@H](OC)[C@H](C)[C@@](O)(CC(=O)O)O[C@H]1[C@H](C)[C@H]1O[C@@]2(CC[C@@](C)([C@H]3CC[C@@](C)([C@@H]4O[C@@H]([C@H]5O[C@](C)(O)[C@H](C)C[C@@H]5C)C[C@@H]4OC4C[C@H](OC)[C@@H](OC)[C@H](C)O4)O3)O2)C[C@H](O)[C@H]1C` (some centres not stated), the Potency in [1] is 0.389 µM (active); in [2], 4.73 µM (active); in [5], 4.22 µM (active); in experiment [7], 0.737 µM (active); in experiment [8] it was 2.61 µM (active); in experiment [20], 1.31 µM (active). Further, the Potency in experiment [9] was 0.522 µM (active); in experiment [10], 1.85 µM (active); in [11], 1.47 µM (active); in experiment [19] it was 0.522 µM (active); in [12], 8.27 µM (active); in experiment [13], 0.329 µM (active). The Potency in [14] is 0.465 µM (active); in experiment [16], 6.57 µM (active); in experiment [17] it was 7.37 µM (active); in [18] it was 1.17 µM (active). For the same compound, the Potency entry in experiment [6] was “inactive”.
